These results are taken from the supplement of paper PMC9254222.

Over roughly 1,100 compounds, “Wnt reporter firefly/Renilla luciferase ratio relative to plate median” has its median near 1.1; the highest 2% begin near 1.6. Only a selection was taken, and the highest values are over-represented in it overall.

The assay has as its system HEK293T (UBE3A T485A transfected, BAR Wnt reporter). In words: Wnt reporter firefly/Renilla luciferase ratio relative to plate median (fold (linear ratio)); higher = more Wnt/beta-catenin reporter activation. The note with it: 24 h. In short, it runs like this: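 Chemicals were robotically dosed at 0.01–100 uM for 24 h onto HEK293T cells, starting four hours after transfection with a BAR firefly luciferase Wnt reporter, TK-Renilla and an expression plasmid. The cells had been plated at 4500 cells/well in DMEM with 10% FBS at 37°C and 5% CO2. Following a Dual-Glo luciferase readout, the firefly/Renilla ratio served as the Wnt activity measure and raw Renilla as the cell health measure, both median-centred on each plate. Each value is the mean of four biological replicates.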

Turning to `COP(=S)(OC)Oc1ccc([N+](=O)[O-])c(C)c1` [Fenitrothion], the “Wnt reporter firefly/Renilla luciferase ratio” value amounted to 1.53 (concentration: 0.01 uM); 2.01 (concentration: 0.1 uM); 1.26 (concentration: 1 uM); 1.43 (concentration: 10 uM); 0.976 (concentration: 100 uM).

As for `C=C(C)C(=O)[O][Sn]([CH2]CCC)([CH2]CCC)[CH2]CCC` [Tributyltin methacrylate], the “Wnt reporter firefly/Renilla luciferase ratio” value by setting is: (concentration: 0.1 uM) 0.639; (concentration: 1 uM) 0.638; (concentration: 10 uM) 0.679.

With `CC(C)OC(=O)Nc1cccc(Cl)c1` [Chlorpropham], the “Wnt reporter firefly/Renilla luciferase ratio” value runs as follows: (concentration: 0.01 uM) 1.45; (concentration: 0.1 uM) 1.78; (concentration: 1 uM) 1.23; (concentration: 10 uM) 1.47; (concentration: 100 uM) 0.823.

`N#Cc1cccnc1` [3-Pyridinecarbonitrile]: the “Wnt reporter firefly/Renilla luciferase ratio” value runs as follows: (concentration: 0.1 uM) 0.974; (concentration: 1 uM) 1.13; (concentration: 10 uM) 1.25; (concentration: 100 uM) 1.35.

In the case of `CCCCCCCCn1sccc1=O` [Octhilinone], the “Wnt reporter firefly/Renilla luciferase ratio” value is, setting by setting: (concentration: 0.1 uM) 1.02; (concentration: 1 uM) 1.15; (concentration: 10 uM) 1.07.

Turning to `CCc1cccc(C)c1N(C(=O)CCl)C(C)COC` (stereo not given) [Metolachlor], the “Wnt reporter firefly/Renilla luciferase ratio” value (concentration: 0.01 uM) was 0.768; the “Wnt reporter firefly/Renilla luciferase ratio” value (concentration: 0.1 uM) stood at 1.6; the “Wnt reporter firefly/Renilla luciferase ratio” value (concentration: 1 uM) stood at 0.921; the “Wnt reporter firefly/Renilla luciferase ratio” value (concentration: 10 uM) turned out to be 0.833; the “Wnt reporter firefly/Renilla luciferase ratio” value (concentration: 100 uM) is 0.28.

In the case of `CCCN(CCC)c1c([N+](=O)[O-])cc(C(C)C)cc1[N+](=O)[O-]` [Isopropalin], the “Wnt reporter firefly/Renilla luciferase ratio” value runs as follows: (concentration: 0.1 uM) 1.07; (concentration: 1 uM) 1.04; (concentration: 10 uM) 1.11; (concentration: 100 uM) 1.31.

As to `COc1ccc(C(c2ccc(OC)cc2)C(Cl)(Cl)Cl)cc1` [Methoxychlor], the “Wnt reporter firefly/Renilla luciferase ratio” value by setting is: (concentration: 0.01 uM) 0.858; (concentration: 0.1 uM) 1.13; (concentration: 1 uM) 1.12; (concentration: 10 uM) 1.25; (concentration: 100 uM) 1.04.

For the compound `C=C(C)[C@H]1Cc2c(ccc3c2O[C@@H]2COc4cc(OC)c(OC)cc4[C@@H]2C3=O)O1` [Rotenone], the “Wnt reporter firefly/Renilla luciferase ratio” value was 0.948 (concentration: 0.01 uM), 0.675 (concentration: 0.1 uM), 0.7 (concentration: 1 uM) and 0.862 (concentration: 10 uM).

Consider `COP(=S)(OC)Oc1ccc([N+](=O)[O-])cc1` [Methyl parathion], for which the “Wnt reporter firefly/Renilla luciferase ratio” value is, setting by setting: (concentration: 0.01 uM) 1.23; (concentration: 0.1 uM) 1.05; (concentration: 1 uM) 1.21; (concentration: 10 uM) 1.02; (concentration: 100 uM) 0.89.

As to `CC(C)N1C(=O)c2ccccc2NS1(=O)=O` [Bentazone], the “Wnt reporter firefly/Renilla luciferase ratio” value reads like this: (concentration: 0.01 uM) 1.46; (concentration: 0.1 uM) 0.947; (concentration: 1 uM) 0.964; (concentration: 10 uM) 0.949; (concentration: 100 uM) 0.329.

As for `Oc1cc(Cl)c(Cl)cc1Cl` [2,4,5-Trichlorophenol], the “Wnt reporter firefly/Renilla luciferase ratio” value turned out to be 1.12 (concentration: 0.1 uM), 0.917 (concentration: 1 uM) and 0.962 (concentration: 10 uM).

Regarding `Clc1ccc(Cl)c(Cl)c1` [1,2,4-Trichlorobenzene], the “Wnt reporter firefly/Renilla luciferase ratio” value is 0.911 (concentration: 0.1 uM), 0.886 (concentration: 1 uM), 1.04 (concentration: 10 uM) and 1.57 (concentration: 100 uM).

Take `C/C(=N\C#N)N(C)Cc1ccc(Cl)nc1` [Acetamiprid]: the “Wnt reporter firefly/Renilla luciferase ratio” value is 1.26 (concentration: 0.01 uM); 0.96 (concentration: 0.1 uM); 0.904 (concentration: 1 uM); 1.08 (concentration: 10 uM); 1.18 (concentration: 100 uM).

On to `CCC(C)(c1ccc(O)cc1)c1ccc(O)cc1` [Bisphenol B], for which the “Wnt reporter firefly/Renilla luciferase ratio” value was 1.11 (concentration: 0.1 uM), 0.969 (concentration: 1 uM), 0.999 (concentration: 10 uM) and 0.0398 (concentration: 100 uM).

For `c1ccc(-c2ccccc2)cc1` [Biphenyl], the “Wnt reporter firefly/Renilla luciferase ratio” value stood at 1.39 (concentration: 0.1 uM), 1.01 (concentration: 1 uM), 1.25 (concentration: 10 uM) and 1.46 (concentration: 100 uM).

Consider `CN(C)C(=S)[S-].CN(C)C(=S)[S-].[Zn+2]` [Ziram], for which the “Wnt reporter firefly/Renilla luciferase ratio” value (concentration: 0.1 uM) was 1, the “Wnt reporter firefly/Renilla luciferase ratio” value (concentration: 1 uM) amounted to 0.732 and the “Wnt reporter firefly/Renilla luciferase ratio” value (concentration: 10 uM) came out at 0.577.

Consider `COS(=O)(=O)[O-].Cn1c(-c2ccccc2)cc(-c2ccccc2)[n+]1C` [Difenzoquat metilsulfate], for which the “Wnt reporter firefly/Renilla luciferase ratio” value is 0.771 (concentration: 0.01 uM); 0.813 (concentration: 0.1 uM); 1.1 (concentration: 1 uM); 0.847 (concentration: 10 uM); 0.425 (concentration: 100 uM).

Turning to `O=C(Nc1ccccc1)Nc1ccnc(Cl)c1` [Forchlorfenuron], the “Wnt reporter firefly/Renilla luciferase ratio” value by setting is: (concentration: 0.01 uM) 1.1; (concentration: 0.1 uM) 1.16; (concentration: 1 uM) 0.957; (concentration: 10 uM) 0.694.

Consider `OC(c1ccc(Cl)cc1)(c1ccc(Cl)cc1)C(Cl)(Cl)Cl` [Dicofol], for which the “Wnt reporter firefly/Renilla luciferase ratio” value (concentration: 0.01 uM) turned out to be 1.23; the “Wnt reporter firefly/Renilla luciferase ratio” value (concentration: 0.1 uM) was 1.37; the “Wnt reporter firefly/Renilla luciferase ratio” value (concentration: 1 uM) turned out to be 1.17; the “Wnt reporter firefly/Renilla luciferase ratio” value (concentration: 10 uM) worked out at 1.3; the “Wnt reporter firefly/Renilla luciferase ratio” value (concentration: 100 uM) is 1.06.

`CN(C)C(=S)SSC(=S)N(C)C` [Thiram]: the “Wnt reporter firefly/Renilla luciferase ratio” value runs as follows: (concentration: 0.01 uM) 1.62; (concentration: 0.1 uM) 1.39; (concentration: 1 uM) 1.06; (concentration: 10 uM) 1.24.

Take `Clc1cccc(Cl)c1` [1,3-Dichlorobenzene]: the “Wnt reporter firefly/Renilla luciferase ratio” value reads like this: (concentration: 0.1 uM) 1.15; (concentration: 1 uM) 1.18; (concentration: 10 uM) 1.45; (concentration: 100 uM) 1.77.

As for `Nc1ccc([N+](=O)[O-])cc1` [4-Nitroaniline], the “Wnt reporter firefly/Renilla luciferase ratio” value is, setting by setting: (concentration: 0.1 uM) 1.19; (concentration: 1 uM) 0.817; (concentration: 10 uM) 0.602; (concentration: 100 uM) 0.574.

Consider `O=P(O)(O)CCCl` [Ethephon], for which the “Wnt reporter firefly/Renilla luciferase ratio” value (concentration: 0.01 uM) turned out to be 0.756; the “Wnt reporter firefly/Renilla luciferase ratio” value (concentration: 0.1 uM) amounted to 1.23; the “Wnt reporter firefly/Renilla luciferase ratio” value (concentration: 1 uM) was 1.18; the “Wnt reporter firefly/Renilla luciferase ratio” value (concentration: 10 uM) came to 0.988; the “Wnt reporter firefly/Renilla luciferase ratio” value (concentration: 100 uM) was found to be 1.19.

For the compound `O=C(O)C(F)(F)C(F)(F)C(F)(F)C(F)(F)C(F)(F)C(F)(F)C(F)(F)C(F)(F)C(F)(F)C(F)(F)F` [Perfluoroundecanoic acid], the “Wnt reporter firefly/Renilla luciferase ratio” value is 1.11 (concentration: 0.1 uM), 0.936 (concentration: 1 uM), 0.954 (concentration: 10 uM) and 0.68 (concentration: 100 uM).

As for `CCOP(=S)(Oc1ccc([N+](=O)[O-])cc1)c1ccccc1` (stereo not given), the “Wnt reporter firefly/Renilla luciferase ratio” value came to 1.05 (concentration: 0.1 uM), 1.07 (concentration: 1 uM), 0.965 (concentration: 10 uM) and 0.846 (concentration: 100 uM).

For the compound `CC(C)(C)CC(C)(C)c1ccc(O)cc1` [4-(1,1,3,3-Tetramethylbutyl)phenol], the “Wnt reporter firefly/Renilla luciferase ratio” value (concentration: 0.1 uM) was determined as 1.03, the “Wnt reporter firefly/Renilla luciferase ratio” value (concentration: 1 uM) came to 0.968, the “Wnt reporter firefly/Renilla luciferase ratio” value (concentration: 10 uM) was 1.15 and the “Wnt reporter firefly/Renilla luciferase ratio” value (concentration: 100 uM) amounted to 0.935.

With `CCOC(=O)COc1cc(-c2nn(C)c(OC(F)F)c2Cl)c(F)cc1Cl` [Pyraflufen-ethyl], the “Wnt reporter firefly/Renilla luciferase ratio” value reads like this: (concentration: 0.01 uM) 1.13; (concentration: 0.1 uM) 1.63; (concentration: 1 uM) 1.05; (concentration: 10 uM) 1.09; (concentration: 100 uM) 1.13.

For the compound `CCCN(CCC)N=O` [N-Nitrosodipropylamine], the “Wnt reporter firefly/Renilla luciferase ratio” value is 1.18 (concentration: 0.1 uM), 0.939 (concentration: 1 uM), 1.15 (concentration: 10 uM) and 1.06 (concentration: 100 uM).

In the case of `Nc1ccc(Cl)cc1` [4-Chloroaniline], the “Wnt reporter firefly/Renilla luciferase ratio” value was found to be 1.15 (concentration: 0.1 uM), 1.08 (concentration: 1 uM), 0.914 (concentration: 10 uM) and 0.367 (concentration: 100 uM).

In the case of `CC(C)Nc1nc(Cl)nc(NC(C)C)n1` [Propazine], the “Wnt reporter firefly/Renilla luciferase ratio” value stood at 1.55 (concentration: 0.01 uM); 1.1 (concentration: 0.1 uM); 1.01 (concentration: 1 uM); 1.03 (concentration: 10 uM); 1.11 (concentration: 100 uM).

Turning to `CNC(=O)ON=C(SC)C(=O)N(C)C` [Oxamyl], the “Wnt reporter firefly/Renilla luciferase ratio” value (concentration: 0.01 uM) came to 1.55; the “Wnt reporter firefly/Renilla luciferase ratio” value (concentration: 0.1 uM) was 1.22; the “Wnt reporter firefly/Renilla luciferase ratio” value (concentration: 1 uM) worked out at 1.11; the “Wnt reporter firefly/Renilla luciferase ratio” value (concentration: 10 uM) worked out at 1.43; the “Wnt reporter firefly/Renilla luciferase ratio” value (concentration: 100 uM) was found to be 0.291.

Turning to `Cc1cccc([N+](=O)[O-])c1` [3-Nitrotoluene], the “Wnt reporter firefly/Renilla luciferase ratio” value is, setting by setting: (concentration: 0.1 uM) 1.02; (concentration: 1 uM) 1.03; (concentration: 10 uM) 0.836; (concentration: 100 uM) 1.17.

Regarding `CC(C)(C)C(O)/C(=C\c1ccc(Cl)cc1Cl)n1cncn1` (stereo not drawn) [Diniconazole], the “Wnt reporter firefly/Renilla luciferase ratio” value (concentration: 0.01 uM) is 1.09, the “Wnt reporter firefly/Renilla luciferase ratio” value (concentration: 0.1 uM) worked out at 1.05, the “Wnt reporter firefly/Renilla luciferase ratio” value (concentration: 1 uM) was determined as 0.977 and the “Wnt reporter firefly/Renilla luciferase ratio” value (concentration: 10 uM) came to 0.744.
